The record followed here is PubChem BioAssay (NCI).

Experiment [1] is described as follows: NCI Yeast Anticancer Drug Screen. Data for the rad50 strain (AID 155).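 Also: 0% = growth of vehicle-only cultures of the same strain.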 The conditions noted are these: S. cerevisiae rad50 strain growth inhibition, active compounds read high. Summed up:
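Vehicle-treated cultures provide the reference for the growth inhibition reported for compound-exposed, repair-deficient yeast.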

Experiment [2] can be described thus: NCI Yeast Anticancer Drug Screen. Data for the mec2-1 strain (AID 157). The conditions noted are these: S. cerevisiae mec2-1 strain, active compounds read high. Summed up: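 Vehicle-treated cultures served as reference for growth inhibition of compound-exposed mec2-1 yeast.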
Experiment [3] can be described thus: NCI Yeast Anticancer Drug Screen. Data for the sgs1 mgt1 strain (AID 161).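 Also: 0% = growth of cultures given vehicle only.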 The conditions noted are these: S. cerevisiae sgs1 mgt1 strain, active compounds read high. An outline of the steps: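 Test agents were incubated with a DNA-repair-mutant yeast strain. Growth was then read and compared against vehicle-treated controls.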
Experiment [4] in a line: NCI Yeast Anticancer Drug Screen. Data for the cln2 rad14 strain (AID 165).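 Also: 0% = growth equal to vehicle treated cultures.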 The conditions noted are these: S. cerevisiae cln2 rad14 strain, active compounds read high. An outline of the steps: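 Each compound was tested on cln2 rad14 yeast. Inhibition of growth was calculated against vehicle-exposed controls.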
The nature of experiment [5]: NCI Yeast Anticancer Drug Screen. Data for the bub3 strain (AID 167). The conditions noted are these: S. cerevisiae bub3 mutant strain, active compounds read high. Summed up: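 Mutant yeast screening strain plus compound; vehicle-treated cultures serve as the 0% inhibition reference.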
Experiment [6] is described as follows: NCI Yeast Anticancer Drug Screen. Data for the mlh1 rad18 strain (AID 175). The conditions noted are these: S. cerevisiae mlh1 rad18 strain growth inhibition, active compounds read high. Summed up: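 Vehicle-treated cultures served as the reference for growth inhibition in a yeast strain carrying DNA damage repair alterations exposed to each compound.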
The mark [7] stands for this setting: at 5.0 µM (retest, dose inferred, filed as 0.5).
The mark [8] stands for this setting: at 50.0 µM (retest, dose inferred, filed as 5.0).

The panel holds about 79,000 compounds, 15% with a hit somewhere; the sample as a whole holds those more often. Values without a mark were called inactive. Calls of active or inactive are those of the source. Rule as the data show it: active = growth inhibition above about 70%; inactive = the rest.

Consider `O=[N+]([O-])c1ccc(N2CCN(Cc3ccccc3)CC2)c2c1no[n+]2[O-]`, for which the growth inhibition in experiment [1] (setting [7]) was 50%; in experiment [1] (setting [8]) it was 97% (active); in experiment [1] (at 50.0 µM), 90.1% (active); in experiment [2] (setting [7]) it was 18%; in experiment [2] (setting [8]), 98% (active); in experiment [2] (at 50.0 µM) it was 93.1% (active). Moreover, the growth inhibition in experiment [3] (setting [7]) is 34%; in experiment [3] (setting [8]), 92% (active); in experiment [3] (at 50.0 µM), 89.5% (active); in experiment [4] (setting [7]), 4%; in experiment [4] (setting [8]) it was 22%; in experiment [4] (at 50.0 µM), 72.5% (active). The growth inhibition is 11% in experiment [5] (setting [7]); 78% (active) in experiment [5] (setting [8]); 90% (active) in experiment [5] (at 50.0 µM); 39% in experiment [6] (setting [7]); 97% (active) in experiment [6] (setting [8]); 88.3% (active) in experiment [6] (at 50.0 µM).

For the compound `O=C(CBr)c1ccc(OC(=O)c2ccccc2)cc1`, the growth inhibition in experiment [1] (setting [7]) was 97% (active); in experiment [1] (setting [8]), 99% (active); in experiment [1] (at 50.0 µM) it was 45.3%; in experiment [2] (setting [7]), 100% (active); in experiment [2] (setting [8]), 99% (active); in experiment [2] (at 50.0 µM), 13.1%. Also, the growth inhibition in experiment [3] (setting [7]) is 100% (active); in experiment [3] (setting [8]) it was 100% (active); in experiment [3] (at 50.0 µM), 18.4%; in experiment [4] (setting [7]), 44%; in experiment [4] (setting [8]), 99% (active); in experiment [4] (at 50.0 µM), -12.7%. Also, the growth inhibition in experiment [5] (setting [7]) was 100% (active); in experiment [5] (setting [8]), 100% (active); in experiment [5] (at 50.0 µM), 45.8%; in experiment [6] (setting [7]), 62%; in experiment [6] (setting [8]), 98% (active); in experiment [6] (at 50.0 µM), 74.5% (active).

On to `O=C(/C(Cl)=N/O)c1ccc(-c2ccccc2)cc1`, for which the growth inhibition in experiment [1] (setting [7]) was 8%; in experiment [1] (setting [8]), 97% (active); in experiment [1] (at 50.0 µM) it was 99.3% (active); in experiment [2] (setting [7]) it was 5%; in experiment [2] (setting [8]), 98% (active); in experiment [2] (at 50.0 µM) it was 59.4%. In addition, the growth inhibition in experiment [3] (setting [7]) is 2%; in experiment [3] (setting [8]), 98% (active); in experiment [3] (at 50.0 µM), 95.5% (active); in experiment [4] (setting [7]) it was 15%; in experiment [4] (setting [8]), 93% (active); in experiment [4] (at 50.0 µM) it was 99.2% (active). For the same compound, the growth inhibition in experiment [5] (setting [7]) was 6%; in experiment [5] (setting [8]) it was 97% (active); in experiment [5] (at 50.0 µM), 99.7% (active); in experiment [6] (setting [7]) it was 13%; in experiment [6] (setting [8]) it was 97% (active); in experiment [6] (at 50.0 µM), 99.3% (active).

With `CCOC(=O)c1c(C)[nH]c2ccc(O)cc12`, the growth inhibition is 6% in experiment [1] (setting [7]); 15% in experiment [1] (setting [8]); 98.3% (active) in experiment [1] (at 50.0 µM); 1% in experiment [2] (setting [7]); -3% in experiment [2] (setting [8]); 96% (active) in experiment [2] (at 50.0 µM). For the same compound, the growth inhibition is -13% in experiment [3] (setting [7]); 20% in experiment [3] (setting [8]); 97% (active) in experiment [3] (at 50.0 µM); -12% in experiment [4] (setting [7]); -10% in experiment [4] (setting [8]); 94.3% (active) in experiment [4] (at 50.0 µM). The growth inhibition in experiment [5] (setting [7]) was -24%; in experiment [5] (setting [8]), 5%; in experiment [5] (at 50.0 µM), 97.3% (active); in experiment [6] (setting [7]), -6%; in experiment [6] (setting [8]), 50%; in experiment [6] (at 50.0 µM) it was 96.9% (active).

As to `N#CCc1cccc2ccccc12`, the growth inhibition was 3% in experiment [1] (setting [7]); 6% in experiment [1] (setting [8]); 13.7% in experiment [1] (at 50.0 µM); 1% in experiment [2] (setting [7]); 10% in experiment [2] (setting [8]); -16.8% in experiment [2] (at 50.0 µM). The growth inhibition was 0% in experiment [3] (setting [7]); 4% in experiment [3] (setting [8]); -14.2% in experiment [3] (at 50.0 µM); -2% in experiment [4] (setting [7]); 3% in experiment [4] (setting [8]); -17.1% in experiment [4] (at 50.0 µM). The growth inhibition in experiment [5] (setting [7]) was 0%; in experiment [5] (setting [8]), -4%; in experiment [5] (at 50.0 µM), -9.9%; in experiment [6] (setting [7]) it was 5%; in experiment [6] (setting [8]), 10%; in experiment [6] (at 50.0 µM), 5%.

As to `CCCCCCCCc1cc(Cl)c(O)c(Cl)c1`, the growth inhibition in experiment [1] (setting [7]) is 3%; in experiment [1] (setting [8]), 75% (active); in experiment [1] (at 50.0 µM), 99.5% (active); in experiment [2] (setting [7]), -8%; in experiment [2] (setting [8]), 90% (active); in experiment [2] (at 50.0 µM), 99.6% (active). In addition, the growth inhibition was -14% in experiment [3] (setting [7]); 98% (active) in experiment [3] (setting [8]); 99.2% (active) in experiment [3] (at 50.0 µM); -13% in experiment [4] (setting [7]); 97% (active) in experiment [4] (setting [8]); 99.6% (active) in experiment [4] (at 50.0 µM). The growth inhibition was -11% in experiment [5] (setting [7]); 66% in experiment [5] (setting [8]); 98.7% (active) in experiment [5] (at 50.0 µM); -10% in experiment [6] (setting [7]); 98% (active) in experiment [6] (setting [8]); 99.3% (active) in experiment [6] (at 50.0 µM).

`CCOc1ccc(Nc2nc3c(s2)C(=O)c2ccccc2C3=O)cc1`: the growth inhibition in experiment [1] (setting [7]) was 78% (active); in experiment [1] (setting [8]), 99% (active); in experiment [1] (at 50.0 µM) it was 90.7% (active); in experiment [2] (setting [7]), 99% (active); in experiment [2] (setting [8]) it was 99% (active); in experiment [2] (at 50.0 µM), 92.1% (active). The growth inhibition in experiment [3] (setting [7]) was 90% (active); in experiment [3] (setting [8]) it was 99% (active); in experiment [3] (at 50.0 µM), 92.7% (active); in experiment [4] (setting [7]), 58%; in experiment [4] (setting [8]), 98% (active); in experiment [4] (at 50.0 µM), 90.8% (active). Moreover, the growth inhibition in experiment [5] (setting [7]) was 98% (active); in experiment [5] (setting [8]), 99% (active); in experiment [5] (at 50.0 µM) it was 92.5% (active); in experiment [6] (setting [7]), 89% (active); in experiment [6] (setting [8]) it was 98% (active); in experiment [6] (at 50.0 µM), 91.8% (active).

`CC(C)=C1C=C2CC[C@@H]3[C@](C)(CCC[C@@]3(C)C(=O)O)[C@H]2CC1`: the growth inhibition in experiment [1] (setting [7]) is -1%; in experiment [1] (setting [8]), 93% (active); in experiment [1] (at 50.0 µM), 88.3% (active); in experiment [2] (setting [7]), 3%; in experiment [2] (setting [8]), 95% (active); in experiment [2] (at 50.0 µM), 90.2% (active). Further, the growth inhibition is 2% in experiment [3] (setting [7]); 95% (active) in experiment [3] (setting [8]); 91% (active) in experiment [3] (at 50.0 µM); -4% in experiment [4] (setting [7]); 91% (active) in experiment [4] (setting [8]); 90.3% (active) in experiment [4] (at 50.0 µM). In addition, the growth inhibition in experiment [5] (setting [7]) is -1%; in experiment [5] (setting [8]), 94% (active); in experiment [5] (at 50.0 µM) it was 85.8% (active); in experiment [6] (setting [7]), 0%; in experiment [6] (setting [8]) it was 94% (active); in experiment [6] (at 50.0 µM), 88.5% (active).

Turning to `COc1ccc2c(c1)C(OC)C1c3c(cc4c(c3-2)OCO4)CCN1C` (stereo not given), the growth inhibition in experiment [1] (setting [7]) is 24%; in experiment [1] (setting [8]), 52%; in experiment [1] (at 50.0 µM), -23.1%; in experiment [2] (setting [7]), 14%; in experiment [2] (setting [8]) it was 27%; in experiment [2] (at 50.0 µM) it was -17.5%. Also, the growth inhibition was 12% in experiment [3] (setting [7]); 28% in experiment [3] (setting [8]); -8.75% in experiment [3] (at 50.0 µM); 22% in experiment [4] (setting [7]); 28% in experiment [4] (setting [8]); -1.45% in experiment [4] (at 50.0 µM). Further, the growth inhibition in experiment [5] (setting [7]) was 28%; in experiment [5] (setting [8]) it was 35%; in experiment [5] (at 50.0 µM), -6.05%; in experiment [6] (setting [7]) it was 35%; in experiment [6] (setting [8]), 53%; in experiment [6] (at 50.0 µM), 78.3% (active).

Regarding `O=C(Nc1cccc(C(F)(F)F)c1)Oc1ccc(Cl)c2cccnc12`, the growth inhibition in experiment [1] (setting [7]) was 77% (active); in experiment [1] (setting [8]), 98% (active); in experiment [1] (at 50.0 µM), 89.8% (active); in experiment [2] (setting [7]), 66%; in experiment [2] (setting [8]), 99% (active); in experiment [2] (at 50.0 µM), 91.8% (active). For the same compound, the growth inhibition in experiment [3] (setting [7]) was 98% (active); in experiment [3] (setting [8]), 99% (active); in experiment [3] (at 50.0 µM), 92.8% (active); in experiment [4] (setting [7]), 90% (active); in experiment [4] (setting [8]), 98% (active); in experiment [4] (at 50.0 µM) it was 88.9% (active). Moreover, the growth inhibition was 94% (active) in experiment [5] (setting [7]); 99% (active) in experiment [5] (setting [8]); 91.7% (active) in experiment [5] (at 50.0 µM); 71% (active) in experiment [6] (setting [7]); 99% (active) in experiment [6] (setting [8]); 91.7% (active) in experiment [6] (at 50.0 µM).
